Assay outcomes deposited in PubChem by National Center for Advancing Translational Sciences (NCATS).
Only some compounds are listed: those with a hit (about 12% of all), similar ones and a draw of the others.
HP1b binding inh = HTS for Inhibitors of HP1-beta Chromodomain Interactions with Methylated Histone Tails; Chromobox protein homolog 1 (Homo sapiens), P83916; Potency, µM (highest dose often 114 µM), hits mostly inhibitors; AlphaScreen HP1-beta / biotin-H3K9me3 peptide binding; actives 0.56% (n = 390,000); note: nearly all actives have a fitted effect of over 70% in size
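Compound inhibition of the preformed complex between 50 nM HP1-beta and 50 nM biotinylated H3K9me3 peptide was read by AlphaScreen. Buffer was PBS pH 7.4 with 0.01% Tween-20. Incubations ran 30 min at room temperature, with 10 ug/mL donor/acceptor beads.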
BAZ2B block = qHTS Assay for Inhibitors of BAZ2B. AID 504333, 2011. actives 4.4% (n = 360,000). AlphaScreen BAZ2B-H3K14Ac peptide displacement. Bromodomain adjacent to zinc finger domain protein 2B (Homo sapiens), Q9UIF8. Potency, µM (titrated, usually from 114 µM), hits mostly inhibitors; note: nearly all actives have a fitted effect of over 60% in size
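Multi-concentration screen (max 110 uM) measuring displacement of acetylated histone H3 peptide from BAZ2B by AlphaScreen, using 50 nM protein, 50 nM peptide and 10 ug/mL streptavidin donor plus Ni-chelate acceptor beads.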
PI5P4Ka inh = qHTS for Inhibitors of phosphatidylinositol 5-phosphate 4-kinase (PI5P4K) | Phosphatidylinositol 5-phosphate 4-kinase type-2 alpha (Homo sapiens), P48426 | PI5P4Kalpha enzyme, ADP-Glo luminescence, 60 min; hits give low values | max response, % | actives 1.2% (n = 330,000); active = max response of -50% or lower; inconclusive = between -30% and -50%; inactive = -30% or higher; note: value at the top dose of about 77 µM
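Quantitative HTS of the MLSMR library against PI5P4Kalpha with substrate. ATP added last at 5 microM final; room temperature, 60 minutes. Remaining ATP depleted, ADP converted and read as luminescence.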
G9a block = qHTS Assay for Inhibitors of Histone Lysine Methyltransferase G9a; Histone-lysine N-methyltransferase EHMT2 (Homo sapiens), Q96KQ7; G9a H3K9 monomethylation, AlphaScreen, 2 h; Potency, µM (titrated, usually from 102 µM), hits mostly inhibitors; actives 8.8% (n = 350,000); AID 504332, 2011; note: nearly all actives have a fitted effect of over 75% in size
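Signal arises when biotinylated H3K9 peptide, once monomethylated, bridges streptavidin donor and antibody-captured acceptor beads. Enzyme at 20 nM was preincubated 15 min with test compounds; peptide 500 nM and SAM 20 uM then reacted for 2 h.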
PLK1 PBD block = qHTS for Inhibitors of PLK1-PDB (polo-like kinase 1 - polo-box domain): Primary Screen | Serine/threonine-protein kinase PLK1 (Homo sapiens), P53350 | actives 2.8% (n = 360,000) | Potency, µM, usual class: inhibitors | Plk1 PBD binding of FITC phosphopeptide, fluorescence polarization; note: series mostly up to about 57 µM; nearly all actives have a fitted effect of over 65% in size
JMJD2A Tudor inh = qHTS Assay for Inhibitors of JMJD2A-Tudor Domain; AID 504339, 2011; Lysine-specific demethylase 4A (Homo sapiens), O75164; AlphaScreen JMJD2A-Tudor / H3K4me3 peptide binding; actives 4.4% (n = 390,000); Potency, µM (titrated, usually from 114 µM), actives largely listed as inhibitors; note: nearly all actives have a fitted effect of over 50% in size
A number is an active result; ! = not active in a repeat; [ ] = remark or other dose. Unless noted, calls come from the whole dose curve; as a rule, active = well fitted curve in the direction sought with a large enough effect; inconclusive = small, poorly fitted or top-dose-only effect, or another doubt; inactive = no such curve, though single readings can be large; an effect the other way counts as inactive or inconclusive.

For Cc1ccc(CCCOC(=O)CN2CCCCC2)cc1 the results were HP1b binding inh inactive, BAZ2B block inactive, PI5P4Ka inh inactive, G9a block inactive, PLK1 PBD block inactive and JMJD2A Tudor inh inactive.
O=S(=O)(/C=C/c1ccccc1)N1CCN(Cc2ccccc2)CC1 was read as HP1b binding inh inactive, BAZ2B block inactive, PI5P4Ka inh inactive, G9a block inactive, PLK1 PBD block inactive and JMJD2A Tudor inh inactive.
For Nc1ccc2[nH]c(=S)[nH]c2c1 the results were HP1b binding inh inactive, PI5P4Ka inh inactive, PLK1 PBD block inconclusive and JMJD2A Tudor inh inactive.
`Cc1ccc(S(=O)(=O)CCC(=O)Nc2ccc(OC(F)(F)F)cc2)cc1` gave HP1b binding inh inactive, BAZ2B block inactive, G9a block inactive and JMJD2A Tudor inh inactive.
For CSc1ccccc1NC(=O)C1=COCCO1 the results were HP1b binding inh inactive, BAZ2B block inactive, PI5P4Ka inh inactive, PLK1 PBD block inactive and JMJD2A Tudor inh inactive.
Screening CSc1nnc(N2C(=O)C(O)=C(C(=O)c3ccco3)C2c2ccccc2)s1 (stereo not drawn) returned HP1b binding inh inactive, BAZ2B block inconclusive, PI5P4Ka inh inactive, G9a block 39.8µM, PLK1 PBD block inactive and JMJD2A Tudor inh inconclusive.
For CCN(CC)CCNC(=O)Cn1ncc2c([nH]c3ccccc32)c1=O the results were HP1b binding inh inactive, BAZ2B block inactive, G9a block inactive and JMJD2A Tudor inh inactive.
`NC(=O)C1CCN(c2nc(-c3ccccc3C(F)(F)F)cs2)CC1` gave HP1b binding inh inactive, BAZ2B block inactive, G9a block inactive[12.7 µM] and JMJD2A Tudor inh 79µM.
`O=c1c2cc3c(cc2[nH]c(=S)n1CCN1CCOCC1)OCO3` gave HP1b binding inh inactive, BAZ2B block inconclusive, PI5P4Ka inh inactive, G9a block inconclusive, PLK1 PBD block inactive and JMJD2A Tudor inh 35µM.
For O=C(NC1CCCCC1)Sc1ccc(Cl)cc1 the results were HP1b binding inh inactive, BAZ2B block inactive, PI5P4Ka inh inactive, G9a block inconclusive, PLK1 PBD block 2.7µM and JMJD2A Tudor inh inactive.
For Cc1cccc(C)c1-n1c(C)cc(/C=C2\NC(=O)NC2=O)c1C the results were HP1b binding inh inactive, BAZ2B block 39.8µM, G9a block inconclusive, PLK1 PBD block inactive and JMJD2A Tudor inh 50.1µM.
Screening COC(=O)N1CCC2(CC1)CN(C(c1ccccc1)c1ccccc1)C2 returned G9a block inactive[12.7 µM].
`CN1CCc2c(sc(NC(=O)C3CCN(S(=O)(=O)c4cccs4)CC3)c2C(N)=O)C1` gave HP1b binding inh inactive, BAZ2B block inactive, PI5P4Ka inh inactive, G9a block inconclusive, PLK1 PBD block inactive and JMJD2A Tudor inh inactive.
Screening CC(C)=CCC[C@H](C)C[C@@H]1CC2=C(C(=O)OC(C)(C)O2)[C@H](c2ccc(Cl)cc2)O1 returned PI5P4Ka inh inactive and PLK1 PBD block inactive.
CCOC(=O)N1CCN(C(=O)c2noc3c2COc2ccccc2-3)CC1 was read as HP1b binding inh inactive, BAZ2B block inactive, PI5P4Ka inh inactive, G9a block inconclusive, PLK1 PBD block inactive and JMJD2A Tudor inh inactive.
`Cc1ccc(NC(=O)C(Cc2ccccc2)NS(=O)(=O)c2cccc3nsnc23)c(C)c1` (stereo not drawn) gave HP1b binding inh inactive, G9a block inactive and JMJD2A Tudor inh inconclusive.
`COc1ccc(C2C(C(C)=O)=C(O)C(=O)N2c2cccnc2)cc1OC` (stereo not drawn) gave HP1b binding inh inactive, BAZ2B block inconclusive, G9a block inconclusive, PLK1 PBD block inactive and JMJD2A Tudor inh 79µM.
`COc1ccc(NC(=O)c2ccc(-n3cnnn3)cc2)c([N+](=O)[O-])c1` gave HP1b binding inh inactive, BAZ2B block inactive, PI5P4Ka inh inactive, G9a block inactive, PLK1 PBD block inactive and JMJD2A Tudor inh inactive.
Screening Nc1cccc(-c2cn3cccnc3n2)c1 returned HP1b binding inh inactive, BAZ2B block inactive, PI5P4Ka inh inactive, G9a block inactive, PLK1 PBD block 30µM and JMJD2A Tudor inh inactive.
`O=c1c2ccccc2sn1-c1ccc(Cl)c(S(=O)(=O)N2CCOCC2)c1` gave HP1b binding inh inconclusive and JMJD2A Tudor inh 14µM.
Screening CCCC(=O)c1cc(F)c(N2CCN(S(=O)(=O)c3ccccc3)CC2)cc1C returned HP1b binding inh inactive, BAZ2B block inactive, G9a block inactive[12.7 µM], PLK1 PBD block inactive and JMJD2A Tudor inh inactive.
O=C1CC(c2ccccc2)Sc2ccccc2N1 (stereo not drawn) was read as HP1b binding inh inactive, BAZ2B block inactive, PI5P4Ka inh inactive, G9a block 45µM, PLK1 PBD block inconclusive and JMJD2A Tudor inh inactive.
`COc1ccc(-c2cc(C(=O)N3CCN(c4ccccc4)CC3)c3ccccc3n2)cc1` gave HP1b binding inh inactive, BAZ2B block inactive, PI5P4Ka inh inactive, G9a block 40µM, PLK1 PBD block inactive and JMJD2A Tudor inh inactive.
Screening O=S(=O)(Nc1nc2ccccc2nc1N1CCc2ccccc2C1)c1ccc(Cl)cc1 returned HP1b binding inh inactive, BAZ2B block inactive, PI5P4Ka inh inactive, G9a block inconclusive, PLK1 PBD block 21µM and JMJD2A Tudor inh inactive.
`NCCCCNCCCN` gave HP1b binding inh inactive, BAZ2B block inactive, PI5P4Ka inh inactive, G9a block 11µM!, PLK1 PBD block inactive and JMJD2A Tudor inh inactive.
For Nc1ccc(N=Nc2ccccc2)c2cccnc12 the results were HP1b binding inh 16µM, BAZ2B block 7.9µM, PI5P4Ka inh inactive, G9a block 13µM, PLK1 PBD block inactive and JMJD2A Tudor inh 32µM.
For Cc1ccc(-n2ncc(C(=O)NCCCN3CCc4ccccc4C3)c2C2CCN(C(=O)OC(C)(C)C)CC2)cc1C the results were HP1b binding inh inactive, BAZ2B block inactive, G9a block inactive and JMJD2A Tudor inh inconclusive.
